Laboratory results taken from PubChem BioAssay (Tox21).
Values joined by “and” are separate entries in the source; they are usually repeats but may differ in a detail not shown here. Equal values may be shown once. Results filed as inconclusive are left out. The source holds several records for some structures; these can differ, active in one and inactive in another. Active and inactive are the calls of the source. Unless noted, calls follow the shape of the dose curve; as a rule, active = well fitted curve in the direction sought with a large enough effect in the repeat runs; inconclusive = weak or mixed curves; inactive = no such curve, though single readings can be large; an effect the other way counts as inactive or inconclusive.

Experiments:
[1] = biological target: Voltage-gated inwardly rectifying potassium channel KCNH2 (Homo sapiens) (UniProt Q12809); assay: Human Ether-a-go-go-Related Gene (hERG) channel small molecule antagonists: fluorescence cell-based qHTS assay (AID 1671200); conditions: hERG-U2OS cells, FluxOR thallium flux fluorescence; series mostly up to 76.8 µM; also: nearly all actives have a fitted effect of over 50% in size
Chain of Voltage-gated inwardly rectifying potassium channel KCNH2 (Homo sapiens) (Q12809 whole entry, looked up): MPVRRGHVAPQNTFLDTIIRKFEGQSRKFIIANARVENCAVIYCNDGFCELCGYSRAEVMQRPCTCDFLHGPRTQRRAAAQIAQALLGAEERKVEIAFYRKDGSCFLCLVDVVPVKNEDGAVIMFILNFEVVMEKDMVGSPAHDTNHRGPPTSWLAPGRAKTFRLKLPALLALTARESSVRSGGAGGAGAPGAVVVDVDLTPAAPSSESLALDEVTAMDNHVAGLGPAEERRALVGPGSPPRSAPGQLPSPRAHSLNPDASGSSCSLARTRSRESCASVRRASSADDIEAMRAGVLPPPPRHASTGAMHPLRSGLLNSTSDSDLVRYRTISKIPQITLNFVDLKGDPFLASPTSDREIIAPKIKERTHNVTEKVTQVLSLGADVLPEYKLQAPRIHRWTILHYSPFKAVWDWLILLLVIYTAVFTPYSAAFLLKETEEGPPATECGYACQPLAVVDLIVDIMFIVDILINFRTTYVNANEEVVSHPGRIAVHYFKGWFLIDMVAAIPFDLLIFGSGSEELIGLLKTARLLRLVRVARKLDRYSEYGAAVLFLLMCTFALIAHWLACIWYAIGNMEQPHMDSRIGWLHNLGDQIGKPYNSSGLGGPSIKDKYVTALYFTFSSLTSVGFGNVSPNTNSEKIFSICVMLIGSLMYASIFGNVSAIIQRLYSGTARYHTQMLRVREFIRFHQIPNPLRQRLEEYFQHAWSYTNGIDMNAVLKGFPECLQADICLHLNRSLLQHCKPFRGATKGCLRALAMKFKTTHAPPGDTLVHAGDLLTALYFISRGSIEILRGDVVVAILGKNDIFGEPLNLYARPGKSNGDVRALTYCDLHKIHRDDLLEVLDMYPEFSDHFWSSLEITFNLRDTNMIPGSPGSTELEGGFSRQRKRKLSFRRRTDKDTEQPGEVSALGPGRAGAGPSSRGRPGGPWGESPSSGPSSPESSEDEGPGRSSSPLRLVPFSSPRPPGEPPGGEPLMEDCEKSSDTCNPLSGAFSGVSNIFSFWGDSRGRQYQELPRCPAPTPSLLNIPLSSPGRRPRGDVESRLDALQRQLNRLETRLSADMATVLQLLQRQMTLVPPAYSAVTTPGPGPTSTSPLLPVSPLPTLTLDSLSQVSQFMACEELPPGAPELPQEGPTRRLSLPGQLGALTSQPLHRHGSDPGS
How it was run: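 U2OS cells expressing the channel were plated at 1000 cells/well, incubated overnight at 37 C, then loaded with FluxOR II thallium-sensitive dye for 1 h at room temperature in the dark, with a further 10 min at room temperature before stimulation.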

[2] = biological target: Acetylcholinesterase (Homo sapiens) (UniProt P22303); assay: Acetylcholinesterase (AChE) small molecule antagonists: enzyme-based qHTS assay with human liver microsomes (AID 1347399; calls by dose curve; also: nearly all actives have a fitted effect of over 60% in size); conditions: Potency: qHTS inhibition; series mostly up to 115 µM
Chain of Acetylcholinesterase (Homo sapiens) (P22303 whole entry, looked up): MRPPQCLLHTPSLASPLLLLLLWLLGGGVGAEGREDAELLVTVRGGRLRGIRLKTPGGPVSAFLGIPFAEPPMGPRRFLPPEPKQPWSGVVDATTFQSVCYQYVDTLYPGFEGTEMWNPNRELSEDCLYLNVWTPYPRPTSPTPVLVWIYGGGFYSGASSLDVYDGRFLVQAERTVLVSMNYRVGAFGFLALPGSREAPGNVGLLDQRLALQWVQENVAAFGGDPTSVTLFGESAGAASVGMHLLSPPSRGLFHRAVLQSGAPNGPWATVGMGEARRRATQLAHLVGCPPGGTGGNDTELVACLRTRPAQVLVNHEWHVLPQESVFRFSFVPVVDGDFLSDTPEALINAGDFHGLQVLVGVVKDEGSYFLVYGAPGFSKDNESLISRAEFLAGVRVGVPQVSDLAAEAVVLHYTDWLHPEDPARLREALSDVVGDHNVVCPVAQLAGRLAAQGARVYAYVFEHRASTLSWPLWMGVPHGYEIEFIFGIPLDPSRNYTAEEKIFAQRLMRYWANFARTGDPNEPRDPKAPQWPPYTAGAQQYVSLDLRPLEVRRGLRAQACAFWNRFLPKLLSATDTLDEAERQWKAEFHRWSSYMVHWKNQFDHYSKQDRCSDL
How it was run: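 Recombinant human AChE (50 mU/mL in the enzyme mix) and human liver microsomes (0.25 mg/mL final) were preincubated with compound and NADPH (0.25 mg/mL final) for 30 min at 37 C. Acetylthiocholine/DTNB was then added; thiocholine was read colorimetrically after 10 min at room temperature.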

[3] = biological target: Cytochrome P450 2D6 (Homo sapiens) (UniProt P10635); assay: Cytochrome P450 Family 2 Subfamily D Member 6 (CYP2D6) small molecule antagonists: luciferase reporter qHTS assay (AID 1671196); conditions: P450-Glo CYP2D6 enzyme assay, luciferin luminescence, 1 h; series mostly up to 115 µM; also: nearly all actives have a fitted effect of over 50% in size
Chain of Cytochrome P450 2D6 (Homo sapiens) (P10635 whole entry, looked up): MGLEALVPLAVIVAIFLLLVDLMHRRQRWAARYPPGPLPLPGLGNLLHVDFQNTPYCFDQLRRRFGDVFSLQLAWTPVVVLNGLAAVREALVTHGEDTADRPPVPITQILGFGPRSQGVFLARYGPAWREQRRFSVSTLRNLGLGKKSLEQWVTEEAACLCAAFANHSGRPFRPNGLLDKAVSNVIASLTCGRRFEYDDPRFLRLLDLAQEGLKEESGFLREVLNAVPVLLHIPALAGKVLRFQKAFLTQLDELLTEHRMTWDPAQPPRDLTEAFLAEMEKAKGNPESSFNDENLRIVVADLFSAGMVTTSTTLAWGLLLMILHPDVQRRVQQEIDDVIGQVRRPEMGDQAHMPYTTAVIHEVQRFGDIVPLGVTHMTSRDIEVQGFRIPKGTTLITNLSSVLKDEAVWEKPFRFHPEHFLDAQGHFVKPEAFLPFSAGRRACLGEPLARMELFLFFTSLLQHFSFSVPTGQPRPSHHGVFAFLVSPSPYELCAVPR
How it was run: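 CYP2D6 enzyme–substrate mix was held with compound for 10 min at room temperature, then NADPH regeneration solution was added and the reaction ran 1 h at room temperature. Luciferin product was detected by luminescence after 20 min with detection reagent.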

[4] = biological target: Cytochrome P450 2C19 (Homo sapiens) (UniProt P33261); assay: Cytochrome P450 Family 2 Subfamily C Member 19 (CYP2C19) small molecule antagonists: luciferase reporter qHTS assay (AID 1671197); conditions: P450-Glo CYP2C19 enzyme, luciferin luminescence, 1 h; series mostly up to 115 µM; also: nearly all actives have a fitted effect of over 65% in size
Chain of Cytochrome P450 2C19 (Homo sapiens) (P33261 whole entry, looked up): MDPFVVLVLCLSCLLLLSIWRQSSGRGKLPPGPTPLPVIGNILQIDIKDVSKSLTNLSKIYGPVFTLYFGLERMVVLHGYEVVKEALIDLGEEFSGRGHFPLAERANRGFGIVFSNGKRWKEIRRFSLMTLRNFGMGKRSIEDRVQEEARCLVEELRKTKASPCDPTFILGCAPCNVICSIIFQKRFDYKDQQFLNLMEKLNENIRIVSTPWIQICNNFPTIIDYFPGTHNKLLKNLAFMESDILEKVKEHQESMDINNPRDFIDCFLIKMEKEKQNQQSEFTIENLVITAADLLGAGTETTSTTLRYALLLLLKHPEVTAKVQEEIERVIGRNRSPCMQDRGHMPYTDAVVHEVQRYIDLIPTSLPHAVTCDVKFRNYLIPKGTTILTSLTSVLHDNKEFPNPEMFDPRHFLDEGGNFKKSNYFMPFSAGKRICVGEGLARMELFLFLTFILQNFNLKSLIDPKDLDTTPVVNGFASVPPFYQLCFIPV
How it was run: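 P450-Glo CYP2C19 screening system; proluciferin substrate; DMSO compound stocks; 10 min RT preincubation; NADPH regeneration, 1 h at 37C; luciferin detection reagent, 20 min RT; luminescence as RLU.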

[5] = biological target: Cytochrome P450 1A2 (Homo sapiens) (UniProt P05177); assay: Cytochrome P450 Family 1 Subfamily A Member 2 (CYP1A2) small molecule antagonists: luciferase reporter qHTS assay (AID 1671199); conditions: P450-Glo CYP1A2 enzyme, luciferin luminescence, 1 h; series mostly up to 115 µM; also: nearly all actives have a fitted effect of over 50% in size
Chain of Cytochrome P450 1A2 (Homo sapiens) (P05177 whole entry, looked up): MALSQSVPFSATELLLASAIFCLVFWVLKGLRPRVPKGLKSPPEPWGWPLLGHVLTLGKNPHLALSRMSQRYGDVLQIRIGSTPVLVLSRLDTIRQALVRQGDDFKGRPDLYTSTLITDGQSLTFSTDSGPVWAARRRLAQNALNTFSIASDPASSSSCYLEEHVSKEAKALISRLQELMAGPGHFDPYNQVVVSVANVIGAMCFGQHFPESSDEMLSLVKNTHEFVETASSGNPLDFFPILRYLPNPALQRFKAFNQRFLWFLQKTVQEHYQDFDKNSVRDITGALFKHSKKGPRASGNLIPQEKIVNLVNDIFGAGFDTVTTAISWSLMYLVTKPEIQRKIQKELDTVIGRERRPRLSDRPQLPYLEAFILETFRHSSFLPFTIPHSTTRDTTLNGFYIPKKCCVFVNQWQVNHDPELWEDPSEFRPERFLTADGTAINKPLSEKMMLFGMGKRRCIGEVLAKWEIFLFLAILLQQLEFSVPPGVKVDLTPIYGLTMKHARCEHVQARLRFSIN
How it was run: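 Human CYP1A2 activity measured with a P450-Glo proluciferin substrate; compounds in DMSO preincubated 10 min at room temperature with enzyme-substrate mix, then NADPH regeneration system added for 1 h. Luciferin detection reagent, 20 min, luminescence read.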

[6] = biological target: Cytochrome P450 3A4 (Homo sapiens) (UniProt P08684); assay: Cytochrome P450 Family 3 Subfamily A Member 4 (CYP3A4) small molecule antagonists: luciferase reporter qHTS assay (AID 1671201); conditions: P450-Glo CYP3A4 enzyme, luciferin luminescence, 1 h; series mostly up to 115 µM; also: nearly all actives have a fitted effect of over 50% in size
Chain of Cytochrome P450 3A4 (Homo sapiens) (P08684 whole entry, looked up): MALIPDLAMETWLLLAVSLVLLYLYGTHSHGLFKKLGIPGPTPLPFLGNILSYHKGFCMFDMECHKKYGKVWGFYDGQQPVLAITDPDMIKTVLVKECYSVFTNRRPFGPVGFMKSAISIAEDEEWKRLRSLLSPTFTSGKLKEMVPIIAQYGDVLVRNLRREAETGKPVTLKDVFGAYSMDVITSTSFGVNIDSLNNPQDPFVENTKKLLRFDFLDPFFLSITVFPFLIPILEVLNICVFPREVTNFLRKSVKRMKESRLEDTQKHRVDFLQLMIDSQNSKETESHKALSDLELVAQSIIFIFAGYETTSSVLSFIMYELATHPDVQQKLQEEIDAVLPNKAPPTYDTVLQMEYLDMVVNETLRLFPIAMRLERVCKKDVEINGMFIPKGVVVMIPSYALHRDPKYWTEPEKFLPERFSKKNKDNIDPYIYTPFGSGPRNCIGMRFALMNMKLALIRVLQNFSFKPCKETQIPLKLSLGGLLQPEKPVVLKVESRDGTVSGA
How it was run: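 P450-Glo CYP3A4 system with proluciferin substrate; compounds preincubated 10 min RT with enzyme-substrate mix, then NADPH regeneration added for 1 h RT. Detection reagent 20 min, luminescence read as relative luminescence units.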

[7] = biological target: Cytochrome P450 2C9 (Homo sapiens) (UniProt P11712); assay: Cytochrome P450 Family 2 Subfamily C Member 9 (CYP2C9) small molecule antagonists: luciferase reporter qHTS assay (AID 1671198); conditions: P450-Glo CYP2C9 enzyme assay, luciferin luminescence; series mostly up to 115 µM; also: nearly all actives have a fitted effect of over 50% in size
Chain of Cytochrome P450 2C9 (Homo sapiens) (P11712 whole entry, looked up): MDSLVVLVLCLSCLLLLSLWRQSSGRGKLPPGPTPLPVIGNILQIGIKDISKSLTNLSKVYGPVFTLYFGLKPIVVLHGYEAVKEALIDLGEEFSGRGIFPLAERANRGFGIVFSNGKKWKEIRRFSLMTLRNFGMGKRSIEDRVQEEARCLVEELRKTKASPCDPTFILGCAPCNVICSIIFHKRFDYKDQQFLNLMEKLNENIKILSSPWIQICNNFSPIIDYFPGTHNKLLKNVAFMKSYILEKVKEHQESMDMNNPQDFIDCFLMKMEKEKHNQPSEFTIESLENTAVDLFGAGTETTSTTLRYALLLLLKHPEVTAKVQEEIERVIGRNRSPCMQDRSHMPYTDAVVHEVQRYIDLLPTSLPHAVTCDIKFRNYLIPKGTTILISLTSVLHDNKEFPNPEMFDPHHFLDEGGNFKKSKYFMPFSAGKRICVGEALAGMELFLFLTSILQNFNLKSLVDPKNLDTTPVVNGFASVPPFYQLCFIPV
How it was run: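 P450-Glo proluciferin substrate with CYP2C9 enzyme; 10 min RT preincubation, then NADPH regeneration 1 h at 37C; luciferin detection reagent 20 min RT, luminescence in relative luminescence units.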
Potency is read from the fitted curve at half-maximal effect.

| SMILES | Potency [1] | Potency [2] | Potency [3] | Potency [4] | Potency [5] | Potency [6] | Potency [7] |
| --- | --- | --- | --- | --- | --- | --- | --- |
| C=CC(=O)OC | inactive | – | – | – | – | – | – |
| CCOC(=O)[C@]1(c2ccccc2)Oc2ccccc2[C@@H]1N | 3.09 µM (active) | inactive | 0.2 µM (active) | 35.6 µM (active) | – | – | – |
| NNC(=O)c1cccnc1 | – | inactive | – | 71.3 µM (active) | 12.7 µM (active) | 2.53 µM (active) | – |
| CCOP(=O)(OCC)O/C(=C/Cl)c1ccc(Cl)cc1Cl | inactive | – | 39.9 µM (active) | 1.12 µM (active) | 6.33 µM (active) | inactive | 28.3 µM (active) |
| O=C1CN=C(c2ccccc2)c2cc(Cl)ccc2N1CC1CC1 | – | inactive | – | 6.64 µM (active) | – | – | – |
| C=CC(=O)OCC(C)O (stereo unspecified) | inactive | inactive | inactive | inactive | – | inactive | – |
| CN(N=O)c1ccc([N+](=O)[O-])cc1 | inactive | inactive | – | 35.6 µM (active) | – | inactive | – |
| CCOC(=O)COc1cc(-c2nn(C)c(OC(F)F)c2Cl)c(F)cc1Cl | 34.7 µM (active) | inactive | – | 31.7 µM (active) | – | – | 6.33 µM (active) |
| C/C(=C\c1ccccc1)[N+](=O)[O-] | inactive | inactive | – | – | 35.6 µM (active) | 44.8 µM (active) | 35.6 µM (active) |
| Nc1nc(N)nc(N)n1 | inactive | inactive | inactive | – | – | inactive | – |
| COc1c(C(C)(C)C)cc([N+](=O)[O-])c(C)c1[N+](=O)[O-] | – | inactive | – | 28.1 µM (active) | 1.77 µM (active) | inactive | – |
| C[C@@H]1CC[C@H]2[C@@H](C)C(=O)O[C@@H]3O[C@@]4(C)CC[C@@H]1[C@]32OO4 | inactive | – | – | – | – | – | – |
| O=S1OC[C@@H]2[C@H](CO1)[C@]1(Cl)C(Cl)=C(Cl)[C@@]2(Cl)C1(Cl)Cl (stereo partly specified) | – | – | – | 7.96 µM (active) | – | inactive | 39.9 µM (active) |
| CCCCc1c(C)nc(NCC)nc1OS(=O)(=O)N(C)C | – | inactive | – | 79.6 µM (active) | 12.6 µM (active) | 12.6 µM (active) | 31.7 µM (active) |
| c1cc2ccc3cccc4ccc(c1)c2c34 | – | inactive | – | 16.7 µM (active) | 0.564 µM (active) | – | 74.4 µM (active) |
| CCOP(=S)(OCC)Oc1cc(Cl)c(Br)cc1Cl | inactive | – | inactive | 0.71 µM (active) | 3.56 µM (active) | 2.24 µM (active) | 2 µM (active) |

| SMILES | Potency [1] | Potency [2] | Potency [3] | Potency [4] | Potency [5] | Potency [6] | Potency [7] |
| --- | --- | --- | --- | --- | --- | --- | --- |
| CCCCCC[N+](=O)[O-] | inactive | – | – | – | – | – | – |
| CCOP(=S)(OCC)SCSCC | inactive | inactive | – | 20 µM (active) | 22.4 µM (active) | 6.33 µM (active) | 35.6 µM (active) |
| O=C1C(Cl)C(CCl)CN1c1cccc(C(F)(F)F)c1 (stereo unspecified) | – | inactive | – | 8.94 µM (active) | – | inactive | – |
| CCn1cc[n+](C)c1 | inactive and 24.8 µM (active) | – | inactive and 507 nM (active) and 34.7 µM (active) | inactive and 40.3 µM (active) and 79.5 µM (active) | – | inactive | inactive and 32 µM (active) |
| Cc1cc(=O)[nH]o1 | inactive | inactive | inactive | – | inactive | inactive | – |
| c1ccoc1 | inactive | inactive | inactive | inactive | – | inactive | – |
| O=C1C(=O)c2cccc3cccc1c23 | – | inactive | – | 39.9 µM (active) | 8.93 µM (active) | inactive | – |
| CCOP(=O)(OCC)SCCSCC | inactive | 17 µM (active) and 35.6 µM (active) | – | 21.4 µM (active) and 35.6 µM (active) | 34 µM (active) | inactive | inactive |
| CCOP(=O)(OCC)Oc1ccc([N+](=O)[O-])cc1 | – | – | 1.61 µM (active) and 1.59 µM (active) | 1.61 µM (active) and 1.78 µM (active) | 32.1 µM (active) and 31.7 µM (active) | inactive | 64 µM (active) |
| C=CC[C@]1(O)CC[C@H]2[C@@H]3CCC4=CC(=O)CCC4=C3C=C[C@@]21C | – | inactive | – | 9.77 µM (active) | inactive | – | 11 µM (active) |
| C#CCOC(C(=O)OCCN(C)C)(c1ccccc1)c1ccccc1 | – | – | 3.47 µM (active) | 1.95 µM (active) | inactive | – | 2.19 µM (active) |
| CCOC(=O)CBr | inactive | inactive | 40.1 µM (active) | 40.1 µM (active) | – | inactive | – |
| O=S(=O)(Cl)c1ccccc1 | inactive | inactive | – | inactive | inactive | inactive | – |
| COP(=S)(Oc1cc(Cl)c(Br)cc1Cl)c1ccccc1 (stereo unspecified) | inactive | 8.94 µM (active) | – | 0.224 µM (active) | 15.9 µM (active) | 7.1 µM (active) | 0.796 µM (active) |
| COP(=S)(OC)Oc1cc(Cl)c(I)cc1Cl | – | inactive | inactive | 2.24 µM (active) | 12.6 µM (active) | 20 µM (active) | – |
